{"source": "ChEMBL document CHEMBL1201862", "about": "“PubChem BioAssay data set” (2004)", "note": "Hit rate of the full screen: of about 400,000 compounds, about 2,100 (0.53%) were called active. Not shown: some 14% with an inconclusive outcome. The rule behind the calls is not given here. The list comes from a sample in which actives are over-represented; it also holds similar structures and randomly drawn compounds.", "data": [{"target": "Ataxin-2 (Homo sapiens) (UniProt Q99700)", "sequence (Q99700 whole entry)": "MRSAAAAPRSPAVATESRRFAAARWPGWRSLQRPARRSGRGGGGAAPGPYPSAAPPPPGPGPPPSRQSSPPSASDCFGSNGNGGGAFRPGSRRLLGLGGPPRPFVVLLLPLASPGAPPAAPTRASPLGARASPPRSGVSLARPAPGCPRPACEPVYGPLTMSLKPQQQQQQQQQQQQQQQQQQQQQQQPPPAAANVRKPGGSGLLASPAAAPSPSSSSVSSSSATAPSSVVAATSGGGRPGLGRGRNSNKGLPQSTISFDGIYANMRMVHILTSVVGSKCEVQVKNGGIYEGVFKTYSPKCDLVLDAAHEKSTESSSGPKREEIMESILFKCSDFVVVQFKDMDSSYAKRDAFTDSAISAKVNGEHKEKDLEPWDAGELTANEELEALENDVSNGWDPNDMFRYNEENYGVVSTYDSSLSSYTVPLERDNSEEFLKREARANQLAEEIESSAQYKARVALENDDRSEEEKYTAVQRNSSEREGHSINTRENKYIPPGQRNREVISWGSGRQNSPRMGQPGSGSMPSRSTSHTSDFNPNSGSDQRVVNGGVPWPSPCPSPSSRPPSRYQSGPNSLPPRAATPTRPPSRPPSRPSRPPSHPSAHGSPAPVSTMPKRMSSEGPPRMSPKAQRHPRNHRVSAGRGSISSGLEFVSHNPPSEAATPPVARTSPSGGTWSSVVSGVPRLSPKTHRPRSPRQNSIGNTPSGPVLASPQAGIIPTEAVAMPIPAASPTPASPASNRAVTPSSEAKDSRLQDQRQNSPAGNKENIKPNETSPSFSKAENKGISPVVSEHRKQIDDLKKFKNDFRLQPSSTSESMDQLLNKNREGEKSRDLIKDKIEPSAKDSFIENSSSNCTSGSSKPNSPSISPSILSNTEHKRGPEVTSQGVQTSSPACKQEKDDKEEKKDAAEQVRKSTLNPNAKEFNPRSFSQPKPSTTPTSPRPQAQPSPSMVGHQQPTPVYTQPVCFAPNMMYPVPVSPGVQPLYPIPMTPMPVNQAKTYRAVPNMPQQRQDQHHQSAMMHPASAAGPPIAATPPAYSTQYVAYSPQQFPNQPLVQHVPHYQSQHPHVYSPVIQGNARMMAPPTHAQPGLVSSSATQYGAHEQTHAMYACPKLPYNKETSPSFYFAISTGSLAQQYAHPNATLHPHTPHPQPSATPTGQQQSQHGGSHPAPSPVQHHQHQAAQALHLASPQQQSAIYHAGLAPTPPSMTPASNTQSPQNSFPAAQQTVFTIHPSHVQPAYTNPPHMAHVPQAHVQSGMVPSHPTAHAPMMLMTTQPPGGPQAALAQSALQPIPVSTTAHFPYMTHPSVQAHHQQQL", "test": "qHTS for Inhibitors of ATXN expression.", "format": "functional", "values": [{"smiles": "NC(=O)c1cc(-c2ccccc2)nc2ccc(Br)cc12", "Potency": "inactive"}, {"smiles": "Cc1cc2c(NC(=O)CC(C)(C)CC(=O)O)cccc2nn1", "Potency": "inactive"}, {"smiles": "CCCNC(=O)c1ccc(SCC(=O)N(CC)CC)c([N+](=O)[O-])c1", "Potency": "inactive"}, {"smiles": "COc1ccc(CCNC(=O)C(=O)NCc2ccc(Cl)cc2)cc1OC", "Potency": "inactive"}, {"smiles": "O=C(OCn1ncc(Cl)c(Cl)c1=O)c1ccccc1Cl", "Potency": "15.8 µM (active)"}, {"smiles": "CCc1cccc2cc3c(N)c(C(=O)Nc4ccc(S(=O)(=O)N5CCCC5)cc4)sc3nc12", "Potency": "inactive"}, {"smiles": "Cc1ccc2[nH]c(CSc3nc(C)ccc3C#N)nc2c1", "Potency": "inactive"}, {"smiles": "Cc1cc(C(=O)CCl)c(C)n1CCc1ccc(F)cc1", "Potency": "37.7 µM (active)"}, {"smiles": "O=C1OCCN1C(=O)[C@H]1[C@H](c2ccc(Cl)cc2)C(c2cccc(Cl)c2)=NN1c1ccc(Br)cc1", "Potency": "inactive"}, {"smiles": "C=C1c2ccccc2N=C(S)N1Cc1ccc2c(c1)OCO2", "Potency": "inactive"}, {"smiles": "CC1(C)CC(=O)c2sc(NC(=O)CCS(=O)(=O)c3ccccc3)nc2C1", "Potency": "37.7 µM (active)"}, {"smiles": "O=C(NCCCN1CCCCC1)c1[nH]c2ccccc2c1Sc1ccc(Cl)cc1", "Potency": "39.8 µM (active)"}, {"smiles": "O=C1CC2C(=O)NCCN2C(NC(=O)c2ccc(Cl)cc2)=N1", "note": "(configuration not stated)", "Potency": "inactive"}, {"smiles": "Cc1nn(C)c(C)c1N1C(=O)c2cccc3c(N)ccc(c23)C1=O", "Potency": "inactive"}, {"smiles": "O=C(NP(=O)(N1CCOCC1)N1CCOCC1)C1=C(N2CCOCC2)/C(=C\\c2ccccc2)CC1", "Potency": "inactive"}, {"smiles": "COc1cccc(-c2ccc3c(N)c(C(=O)c4ccc(F)cc4)sc3n2)c1", "Potency": "inactive"}, {"smiles": "NS(=O)(=O)c1ccc(CCN2C(=O)/C(=C\\c3ccc(Cl)cc3)SC2=S)cc1", "Potency": "17.8 µM (active)"}, {"smiles": "COc1ccc(-c2noc(CSc3nnc(Cc4ccccc4)n3-c3ccc(F)cc3)n2)cc1", "Potency": "39.8 µM (active)"}, {"smiles": "COc1cc(CN2CCC3(CCC(CNC(=O)c4ccccc4)O3)CC2)cc(OC)c1", "note": "(configuration not stated)", "Potency": "11.2 µM (active)"}, {"smiles": "O=C(Nc1nc2n(n1)C(c1ccccc1)C=C(c1ccccc1)N2)c1ccccc1", "note": "(configuration not stated)", "Potency": "inactive"}, {"smiles": "CSc1ccc(/C=C2\\CCn3c2nc2cc(C(=O)O)ccc2c3=O)cc1", "Potency": "inactive"}, {"smiles": "Cn1ncc2c(ON=C(N)c3ccc(C(C)(C)C)cc3)ncnc21", "Potency": "39.8 µM (active)"}, {"smiles": "O=C(N=Nc1c(O)n(Cc2ccccc2)c2ccccc12)c1cc2ccccc2cc1O", "Potency": "39.8 µM (active)"}, {"smiles": "Cc1ccc(-n2c(Cl)c(Cl)nc(Cl)c2=O)cc1", "Potency": "4.74 µM (active)"}, {"smiles": "CCOC(=O)CNc1c(-c2ccc(F)cc2)nc2cnccn12", "Potency": "inactive"}, {"smiles": "CC(=O)Nc1nc2n(n1)C(c1ccc(F)cc1)C=C(c1ccc(Cl)cc1)N2", "note": "(configuration not stated)", "Potency": "inactive"}, {"smiles": "CC1=C(C(=O)c2ccccc2)C(c2ccc(O)cc2)NC(S)=N1", "note": "(configuration not stated)", "Potency": "inactive"}, {"smiles": "Oc1nc2cc3ccccc3cc2nc1C(F)(F)F", "Potency": "inactive"}, {"smiles": "Cc1ccc(CCNC(=O)c2cc(S(=O)(=O)N3CCOCC3)cn2C)cc1", "Potency": "inactive"}, {"smiles": "COc1ccc(Cn2c(SCC#N)nc3ccc(N4CCOCC4)cc3c2=O)cc1", "Potency": "inactive"}, {"smiles": "COc1ccc2nc(-c3ccccc3)cc(C(=O)OCC(=O)N3CC(C)OC(C)C3)c2c1", "note": "(configuration not stated)", "Potency": "inactive"}, {"smiles": "CC(=O)NN1C(=O)c2ccc3c4c(ccc(c24)C1=O)C(=O)N(NC(C)=O)C3=O", "Potency": "25.1 µM (active)"}, {"smiles": "O=C(COc1ccc([N+](=O)[O-])cc1)N(C1CCCCC1)C1CCS(=O)(=O)C1", "note": "(configuration not stated)", "Potency": "inactive"}, {"smiles": "CC(=O)c1ccccc1NCC(=O)Nc1ccc(C)cc1", "Potency": "inactive"}, {"smiles": "O=C(NCc1ccccc1Cl)C1CCN(S(=O)(=O)c2ccc(-n3cnnn3)cc2)CC1", "Potency": "inactive"}, {"smiles": "Cc1ccc(-c2ccc(S(=O)(=O)Nc3cccnc3)cc2)cc1", "Potency": "inactive"}, {"smiles": "CCCn1c(=N)c(C(=O)NCC2CCCO2)cc2c(=O)n3cc(C)ccc3nc21", "note": "(configuration not stated)", "Potency": "inactive"}, {"smiles": "O=C(Nc1cccc2c1C(=O)NC2=O)c1ccccc1[N+](=O)[O-]", "Potency": "inactive"}, {"smiles": "CN(C)c1ccc(C2C3CCCc4ccccc4C3=NN2C)cc1", "note": "(configuration not stated)", "Potency": "inactive"}, {"smiles": "COc1ccc(CNCCC(c2ccc3c(c2)OCO3)c2ccccc2OC)cc1", "note": "(configuration not stated)", "Potency": "22.4 µM (active)"}, {"smiles": "c1ccc2c(-c3ccc(OCCN4CCCCC4)cc3)c(-c3ccsc3)sc2c1", "Potency": "39.8 µM (active)"}, {"smiles": "COc1cc(N2N=C(c3ccccc3)CC2c2ccccc2)c(C=O)cc1C=O", "note": "(configuration not stated)", "Potency": "inactive"}, {"smiles": "CCOC(=O)Cc1csc(N/C=C2/C(=O)N(c3ccccc3C(F)(F)F)C(=O)c3ccccc32)n1", "Potency": "inactive"}, {"smiles": "O=C(Oc1c(CN2CCOCC2)cc(Cl)c2cccnc12)c1ccccc1F", "Potency": "inactive"}, {"smiles": "Cc1c(Br)c(=O)oc2c(Br)c(O)ccc12", "Potency": "inactive"}, {"smiles": "Cc1ccc(S(=O)(=O)N2CCN(C(=O)CN3C(=O)c4ccc([N+](=O)[O-])cc4C3=O)CC2)cc1C", "Potency": "inactive"}, {"smiles": "COc1ccc(C2CC(c3ccccc3)=NN2c2ccccc2)c(C(=O)O)c1OC", "note": "(configuration not stated)", "Potency": "inactive"}, {"smiles": "NCCNc1ccc(C(=O)N2c3ccccc3Sc3ccccc32)cc1[N+](=O)[O-]", "Potency": "14.1 µM (active)"}, {"smiles": "Nc1cccc2c1C(=O)N(CC(=O)NC13CC4CC(CC(C4)C1)C3)C2=O", "Potency": "inactive"}, {"smiles": "CN(C)CCNc1ncnc2c1sc1nc(-c3ccccc3)c3c(c12)CCCC3", "Potency": "25.1 µM (active)"}, {"smiles": "CCCC(=O)NCCc1nc2cc([N+](=O)[O-])ccc2n1C", "Potency": "inactive"}, {"smiles": "Cc1ccc(-c2noc(CN(C(=O)c3ccc4c(c3)OCO4)C(C)C)n2)cc1", "Potency": "inactive"}, {"smiles": "CCOc1ccc(-c2cn3c(n2)sc2cc(C(=O)NCCCN4CCCCCC4)ccc23)cc1", "Potency": "22.4 µM (active)"}, {"smiles": "C=C(C)CN=C(S)NN=C1c2ccccc2-c2ccccc21", "Potency": "inactive"}, {"smiles": "Brc1ccc(N/N=C(/N=Nc2nn[nH]n2)c2ccccc2)cc1", "Potency": "35.5 µM (active)"}, {"smiles": "COc1ccc(Cl)cc1NC(=O)N1CCN(c2ccccc2OC)CC1", "Potency": "inactive"}, {"smiles": "Cc1cc2oc(=O)cc(CN3CCOCC3)c2cc1Cl", "Potency": "inactive"}, {"smiles": "Cc1cc(C)c2cc(N)c(Cl)nc2n1", "Potency": "inactive"}, {"smiles": "C=CCC[C@@H](Cc1ccc(F)cc1)C(=O)OC[C@H](Cc1c[nH]c2ccccc12)NC(=O)[C@@H](CC=C)CC(=O)NCCO", "Potency": "39.8 µM (active)"}, {"smiles": "COc1cccc(C(=O)Oc2c(Br)cc(Br)cc2/C=N/NC(=O)c2cc(C)[nH]n2)c1", "Potency": "inactive"}, {"smiles": "Cc1cccn2c(=O)c3cc(C#N)c(=O)n(-c4nnc(SCc5ccc(F)cc5)s4)c3nc12", "Potency": "inactive"}, {"smiles": "N#Cc1c(-c2ccncc2)cc(-c2ccc(F)cc2)nc1N", "Potency": "inactive"}]}]}
